# Source: PubChem BioAssay (several laboratories)
# NPR1 activator – GC-A (human) enzyme activation; AID 1671463; HEK293 GC-A cells, cGMP TR-FRET, EC30 ANP; 0% at EC30 ANP, 100% saturating ANP; hit rate 0.14% among 370,000; P16066; activation, % at 10 µM; in the data active means activation above about 40%
# Target sequence (P16066 whole entry, looked up): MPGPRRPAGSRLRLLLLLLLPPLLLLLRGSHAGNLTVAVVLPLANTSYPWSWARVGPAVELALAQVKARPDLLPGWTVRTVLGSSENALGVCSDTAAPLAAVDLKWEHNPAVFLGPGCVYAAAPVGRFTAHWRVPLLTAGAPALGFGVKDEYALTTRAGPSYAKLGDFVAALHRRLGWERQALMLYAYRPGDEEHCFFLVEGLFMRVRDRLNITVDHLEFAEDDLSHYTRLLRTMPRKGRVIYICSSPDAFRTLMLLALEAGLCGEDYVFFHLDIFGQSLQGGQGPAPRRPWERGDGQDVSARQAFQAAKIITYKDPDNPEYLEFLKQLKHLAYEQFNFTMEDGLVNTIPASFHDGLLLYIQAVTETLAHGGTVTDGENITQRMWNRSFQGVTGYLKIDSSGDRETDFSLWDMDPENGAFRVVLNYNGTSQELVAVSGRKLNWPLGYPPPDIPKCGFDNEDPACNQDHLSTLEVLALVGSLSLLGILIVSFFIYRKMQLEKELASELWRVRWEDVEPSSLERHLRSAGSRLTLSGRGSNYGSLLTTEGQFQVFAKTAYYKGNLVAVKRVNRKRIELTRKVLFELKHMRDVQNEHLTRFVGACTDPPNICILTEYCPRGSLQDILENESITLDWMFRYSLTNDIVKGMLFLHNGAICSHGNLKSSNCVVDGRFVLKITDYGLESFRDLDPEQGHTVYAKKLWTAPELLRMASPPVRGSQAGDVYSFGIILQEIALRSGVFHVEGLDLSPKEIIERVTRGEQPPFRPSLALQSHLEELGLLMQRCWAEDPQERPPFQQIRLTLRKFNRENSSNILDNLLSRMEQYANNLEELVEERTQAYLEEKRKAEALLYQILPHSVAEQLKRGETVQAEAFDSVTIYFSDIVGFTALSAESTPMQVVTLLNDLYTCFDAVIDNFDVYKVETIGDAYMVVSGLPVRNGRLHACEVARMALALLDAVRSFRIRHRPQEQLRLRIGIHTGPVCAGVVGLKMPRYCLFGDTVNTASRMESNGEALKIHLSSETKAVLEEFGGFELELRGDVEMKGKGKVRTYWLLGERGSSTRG
# HSF1 inhib – HSF1 inhibition. NIH3T3-HGL HSE-luciferase, MG132-induced, luminescence 8 h; stronger effect = lower value. activity change, negative = inhibition, % at 7.5 µM (by protocol). hit rate 0.77% among 300,000;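 active means more than half of replicate wells show activity change below -50%, luminescence cut by over half; inconclusive means some wells, but at most half, below -50%; inactive means no replicate well below -50%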;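 further: luciferase reports HSF-1 transcriptional activity via heat shock element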
# DYRK1A inh – blocks rat Dyrk1A kinase activity | ADP-Glo luminescence, NFATc1 peptide | AID 504441 | hit rate 0.43% among 310,000 | inhibition, % at 12.5 µM | Q63470; in the data active means inhibition above about 50%
# HSF1 activator – increases HSF-1 driven luciferase reporter signal | NIH3T3-HGL HSF-1 luciferase reporter, MG132, 8 h; 100% = twice DMSO control signal | activation, % at 9 µM | hit rate 1.7% among 300,000;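 active means mean replicate activation of at least 50% with a set share of replicates each reaching 50%; inconclusive means only one of those two conditions met; inactive means mean below 50% and too few replicates reaching it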
# aDG glyco act – alpha-DG glycosylation activation. hit rate 0.22% among 360,000. activation, % at 10 µM. Pro5-aDG cells, alpha-DG glycosylation AlphaScreen (IIH6); 0% Pro5, 100% B10-LARGE cell signal;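 active means activation of at least 8% versus controls, or a plate z-score of at least 8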;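 further: Pro5 are CHO cells carrying HIG-tagged alpha-DG that lacks glycosylation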
# GC-B act – GC-B (human) receptor activation; AID 1920062; P20594; hit rate 0.11% among 370,000; activation, % at 10 µM; HEK293-GC-B cells, CNP EC30, cGMP TR-FRET; 0% at EC30 CNP, 100% saturating CNP;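 active means activation at 10 µM reaching about 35% in either raw or pattern-adjusted values, limit read from the data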
# Numbers stand for hits; n = inactive; u = inconclusive; x = no result given. Rows were chosen to be rich in hits. Some 2.5% of all compounds tested hit in one or more screens of this group.
SMILES,NPR1 activator,HSF1 inhib,DYRK1A inh,HSF1 activator,aDG glyco act,GC-B act
CN1C(=O)c2cccc(NC(=O)C3CCCCC3)c2C1=O,n,n,n,n,n,54.5
Nc1c(C(=O)c2ccccc2)oc2ccc(Br)cc12,n,n,n,63,n,n
N#C/C(=C/Nc1ccccc1)c1ccsc1,n,n,n,n,n,n
O=C(c1ccc(OC2CCN(CCc3ccccc3)CC2)cc1)N1CCCC(O)C1 (stereo unspecified),n,n,n,n,n,n
COc1ccc([N+](=O)[O-])cc1NC(=O)CSc1nccc(C)n1,n,n,n,n,n,n
COc1ccc(C(NC(=O)c2c(F)c(F)c(F)c(F)c2F)c2ccccc2)cc1 (stereo unspecified),n,n,n,53,n,n
c1ccc(-c2cnnc3ccccc23)cc1,n,n,n,n,n,n
Cc1ccc(S(=O)(=O)Nc2ccccc2/C=N/c2nc3ccccc3n2C)cc1,x,x,n,x,n,x
Cc1ccc(NNC(=O)c2ccno2)c(C)c1,n,n,n,68,n,n
Cc1cc(NC(=O)c2ccc([N+](=O)[O-])o2)ccc1NC(=O)c1ccco1,n,n,n,72.3,n,n
Nn1c(SCc2ccc(F)cc2)nnc1-c1cccnc1,n,n,n,62.1,n,n
O=C(CN1CC(=O)Oc2ccccc21)OCC(=O)c1cccc(Br)c1,x,n,n,53,n,x
CC(=O)Nc1cccc(-c2csc(Nc3ncccn3)n2)c1,n,n,x,n,x,n
CC(=O)N(C)c1ccc(OCC(O)Cn2c3ccc(Cl)cc3c3cc(Cl)ccc32)cc1 (stereo unspecified),n,n,n,58.8,n,n
COCCn1nnnc1C(c1ccccc1OC)N1CCc2ccccc2C1 (stereo unspecified),n,n,n,94.9,n,n
CCCCCOC(=O)Cc1c(O)c2ccccc2n(C)c1=O,n,n,n,n,n,n
C(=N\Nc1nc(N2CCOCC2)nc(N2CCOCC2)n1)/c1ccncc1,n,n,n,n,n,n
NNC(=S)Nc1ccccc1Cl,n,-53,n,n,n,n
CCOCCCNS(=O)(=O)c1ccc2c(c1)CCN2C(=O)CC,n,n,n,n,n,n
CCCCn1c(CN2CCN(C(=O)c3ccco3)CC2)nc2c1c(=O)n(C)c(=O)n2C,n,n,n,n,7.9,n
Cc1ccc(O)c(NC(=O)c2noc(C(C)C)c2[N+](=O)[O-])c1,n,n,n,73,n,n
COc1cccc(C2c3c(oc4ccccc4c3=O)C(=O)N2CCCN(C)C)c1OC (stereo unspecified),n,n,n,66,n,n
COc1cccc(NC(=O)C2CCCN2C(=O)Nc2ccccc2)c1 (stereo unspecified),n,n,n,n,n,n
O=C(NC(=S)N1CCc2ccccc21)c1ccc(Br)o1,n,n,n,51.9,n,n
Brc1ccc(N=NNc2ccccc2)cc1,45,n,n,n,n,n
SMILES,NPR1 activator,HSF1 inhib,DYRK1A inh,HSF1 activator,aDG glyco act,GC-B act
Cc1ccc(S(=O)(=O)N2CCOCC2)cc1C(=O)Nc1c(C)n(C)n(-c2ccccc2)c1=O,n,n,n,n,n,n
CC(C)C(=O)Nc1ccc2c(c1)nc(CCN1CCCCC1)n2C,n,n,n,n,n,n
O=C(Nc1ccc2c3c(cccc13)CC2)c1ccc(Br)o1,n,n,n,74.9,n,n
Cc1cc(NCCc2ccccc2F)n2ncnc2n1,n,x,n,x,n,n
Cn1nc(-c2ccccc2F)c2cc(C(=O)Nc3ccc4c(c3)OCCO4)sc21,n,n,n,n,n,n
COc1cccc(-c2cc(C(=O)N3CCOCC3)no2)c1,n,n,n,61,n,n
CCOc1ccc(-c2ccc(SC)nn2)cc1,n,n,56,n,n,n
CCc1ccc(S(=O)(=O)/N=C2\C=C(Nc3cccc(C(=O)O)c3)C(=O)c3ccccc32)cc1,n,n,n,n,n,n
COc1ccc(COc2cc(-c3cccc(OC)c3)nc3ccc(NC(=O)C(C)C)cc23)cc1,52.5,n,n,n,n,54.8
